# Screen size: about 52,000 compounds; about 4,300 (8.3%) were called active. No stated cut-off is given here; in the data, active means survival mostly below about 52% (no sharp cut-off); inactive means mostly above about 56%. For the sample, actives were picked, then their nearest neighbours and some compounds at random.
# Tested on: DeltatarO mutant
# Assay: growth inhibition of S. aureus wild type versus tarO mutant, primary screen, teichoic acid synthesis inhibitors, RN4220, OD600 (AID 463173)
# Conditions: OD600, 18 h, hits give low values, screened at 18.75 µg/mL (by protocol)
row,Compound,survival
1,O=C(Nc1ccccc1)c1ccc(F)cc1,76% (inactive)
2,COc1ccccc1CN(Cc1ccco1)c1cnc(S(C)(=O)=O)nc1C(=O)Nc1cc(C)ccc1C,58% (inactive)
3,CCCN(C(=O)C1CC1)c1nnc(-c2ccc(Cl)cc2)s1,79% (inactive)
4,COc1ccc(NC(=O)c2ccc(NC(=O)CCS(=O)(=O)c3cccs3)cc2)cc1OC,50% (inactive)
5,COc1ccc(-c2cccc(NS(=O)(=O)c3cc(C)ccc3OC)c2)nn1,122% (inactive)
6,CCCNc1ccc(-c2nc(-c3ccccn3)no2)cc1[N+](=O)[O-],111% (inactive)
7,CC1CCc2sc3ncnc(NCCCN(C)C)c3c2C1 (configuration not stated),117% (inactive)
8,O=C(Nc1c(C(=O)Nc2ccc(F)cc2)oc2ccccc12)c1ccccc1F,40% (active)
9,COCCNC(=O)C(=O)NCC(c1cccnc1)N1CCN(c2ccccc2)CC1 (configuration not stated),54% (active)
10,O=C(Nc1c(-c2ccc(F)cc2)nc2ccccn12)c1cccc(F)c1,146% (inactive)
11,CCOc1cc(C#N)c(NC(=O)Cn2nnc(-c3ccc(C)cc3)n2)cc1OCC,42% (active)
12,CCc1ccc(NC(=O)CN2C(=O)C3(SCC(=O)N3c3ccccc3)c3ccccc32)cc1 (configuration not stated),129% (inactive)
13,CCOC(=O)c1ccc(N2C(=O)c3n[nH]c(C)c3C2c2ccc(OCC)cc2)cc1 (configuration not stated),52% (inactive)
14,CCCn1c(=O)c2sccc2n2c(CCCC(=O)NC3CCCCC3)nnc12,80% (inactive)
15,CC1CCC(Nc2ncnc3onc(-c4ccc(F)cc4)c23)CC1 (configuration not stated),82% (inactive)
16,O=C1N(Cc2ccccc2)c2ccc(Cl)cc2C1(O)c1c[nH]c2ccccc12 (configuration not stated),66% (inactive)
17,Clc1ccc(CN2CCN(c3ncnc4sc5c(c34)CCCC5)CC2)cc1Cl,107% (inactive)
18,CCC(C)NC(=O)c1ccc(Cn2c(=O)c3cccn3c3cccnc32)cc1 (configuration not stated),116% (inactive)
19,CCOC(=O)COc1cc(C)c(Cl)cc1C(=O)c1ccn2nc(-c3ccc(OC)cc3)cc2n1,92% (inactive)
20,Cc1ccc(S(=O)(=O)c2nnn3c2nc(N(C)Cc2ccccc2)c2cc(Cl)ccc23)cc1C,108% (inactive)
21,COc1ccc(NC(=O)CC2C(=O)N(c3ccc(C)cc3)C(=O)N2Cc2ccc(C)cc2)cc1 (configuration not stated),68% (inactive)
22,COc1ccc(NC(=O)CSC2=Nc3ccccc3C3=NC(CC(=O)NCc4ccc(F)cc4)C(=O)N23)cc1 (configuration not stated),55% (inactive)
23,CN(C)CCCN(C(=O)c1ccc(Br)s1)c1nc2ccc(F)cc2s1,-5% (active)
24,COc1ccccc1NC(=O)c1ccc(-c2nc(COc3ccc(C)cc3)c(C)o2)cc1,83% (inactive)
25,Cc1oc2c(cc(NS(=O)(=O)c3ccc(F)cc3)c3ccccc32)c1C(=O)OCc1ccccc1,54% (inactive)

row,Compound,survival
1,Cc1ccc2c(CC(=O)Nc3nnc(C(C)C)s3)coc2c1C,101% (inactive)
2,O=C(O)c1cc(-n2c(/C=C\c3ccc(F)cc3)nc3ccccc3c2=O)ccc1Cl,94% (inactive)
3,COc1ccc2c(c1)c1c(c(=O)n(Cc3ccccc3)c(=O)n1CC(=O)Nc1ccc(C)cc1C)n2C,-2% (active)
4,Cc1cc(C)cc(C(=O)Nc2c(C(=O)Nc3ccccc3F)oc3ccccc23)c1,80% (inactive)
5,COc1ccc(C2C3C(=O)N(c4ccccc4)C(=O)C3ON2c2ccccc2)cc1 (configuration not stated),106% (inactive)
6,Cc1ccc(Cl)cc1N1CCN(CCNC(=O)Nc2ccc(Cl)cc2)CC1,-4% (active)
7,COc1cc(OC)cc(C(=O)Nc2cc(-c3nc4cccnc4s3)ccc2C)c1,43% (active)
8,CCn1c(SCC(=O)Nc2ccc(C)c(C)c2)nnc1-c1nonc1NC(C)=O,110% (inactive)
9,COc1cc(S(=O)(=O)n2ccnc2C(C)C)ccc1Br,55% (inactive)
10,CCOc1ccc(-n2nc(CO)c(C(=O)NCC(C)O)n2)cc1 (configuration not stated),39% (active)
11,COc1cccc(-c2nc(CSCC(=O)NCCc3ccc(Cl)cc3)c(C)o2)c1,-4% (active)
12,CC(C)OCCCN1C(=O)c2[nH]nc(-c3ccccc3O)c2C1c1ccccc1F (configuration not stated),46% (inactive)
13,Oc1ccc(NCc2ccc(OCc3ccccc3)cc2)cc1,72% (inactive)
14,CCOC(=O)c1ccc(NC(=O)C2CCCN(c3ccc(Sc4ccc(C)cc4)nn3)C2)cc1 (configuration not stated),43% (inactive)
15,Cc1cc(C)c(NC(=O)C(C)n2nc(C)c3sc4ccccc4c3c2=O)c(C)c1 (configuration not stated),60% (inactive)
16,CCOC(=O)c1c(C)oc2ncnc(NCCCN3CCN(c4cc(C)ccc4C)CC3)c12,101% (inactive)
17,Cc1cc(C)c(Cn2c(C3CC(=O)N(c4ccc(F)cc4)C3)nc3ccccc32)c(C)c1 (configuration not stated),91% (inactive)
18,Cc1cc(NC(=O)CSc2nc3c([nH]c4ccccc43)c(=O)n2-c2cccc(Cl)c2)no1,73% (inactive)
19,CCc1ccc(S(=O)(=O)c2nnn3c2nc(NCCNC(C)=O)c2cc(Cl)ccc23)cc1,74% (inactive)
20,COc1ccc(-c2noc(CN(C(=O)COc3cc(C)c(Br)c(C)c3)C(C)C)n2)cc1,31% (active)
21,Cc1cccc(CC(=O)NCCc2csc(-c3ccc(C(F)(F)F)cc3)n2)c1,101% (inactive)
22,Cc1cc(S(=O)(=O)Nc2ccc3oc4c(c3c2)CCCC4)ccc1Cl,41% (active)
23,CCCOc1ccc(C(=O)N(Cc2ccc(N(C)C)cc2)CC2CCCO2)cc1 (configuration not stated),64% (inactive)
24,Cc1ccc(NC(=O)c2ccc(CNS(=O)(=O)c3ccc4c(c3)C(C)(C)C(=O)N4C)cc2)cc1C,62% (inactive)
25,CC(C)Oc1ccc(C2CC(=O)N(C)C2=O)cc1 (configuration not stated),82% (inactive)

row,Compound,survival
1,COc1ccc(N2CCN(c3ncnc4c3nc3n4CCCCC3)CC2)cc1,100% (inactive)
2,COc1ccc([N+](=O)[O-])cc1NC(c1nnc(-c2ccccc2)o1)c1ccccc1F (configuration not stated),83% (inactive)
3,CCCn1c(=O)c2sccc2n2c(CCCC(=O)NC3CCC(C)CC3)nnc12 (configuration not stated),100% (inactive)
4,Cc1ccc(CCNC(=O)CCCn2nc(C)c3c(C)n(-c4ccccc4)nc3c2=O)cc1,87% (inactive)
5,Cc1ccc(-c2nnn3c2nc(NCCc2ccccc2)c2ccccc23)cc1,112% (inactive)
6,CC1(C)Cc2ccccc2-c2nc(NN)[nH]c(=O)c21,67% (inactive)
7,Cc1ccc(-c2nc(S(=O)(=O)c3ccc(C)cc3)c(SCC(=O)c3ccccc3)o2)cc1,52% (inactive)
8,O=c1oc2cc(O)ccc2cc1-c1nc(-c2ccc(Cl)c(Cl)c2)cs1,101% (inactive)
9,Cc1ccc(C(=O)Nc2nnc(S(=O)(=O)N3CCCc4ccccc43)s2)cc1,39% (active)
10,Cc1ccccc1Nc1nn2c(=O)c3ccc(C(=O)NCc4cccs4)cc3nc2s1,72% (inactive)
11,CC(=O)N1CCCc2cc(S(=O)(=O)NCc3ccccc3Cl)ccc21,112% (inactive)
12,CCN1CCN(C(=O)c2cnn(-c3ccc(F)cc3)c2-n2cccc2)CC1,135% (inactive)
13,CCCN(CCC)S(=O)(=O)c1ccc(C(=O)Nc2cccc(-c3nc4ccccc4[nH]3)c2)cc1,99% (inactive)
14,CCCNC(=O)N(C)c1ncnnc1NC,98% (inactive)
15,CCOC(=O)c1c(NC(=O)CCCOc2ccccc2C)sc2c1CCC(C)C2 (configuration not stated),16% (active)
16,CCOC(=O)c1c(-c2ccccc2)oc2ccc(OCc3ccc(C)cc3)cc12,30% (active)
17,CCOc1ccc(NS(=O)(=O)c2ccc3c(c2)CCCN3C(=O)C2CCC2)cc1,67% (inactive)
18,Cc1cc(OC(C)C(=O)Nc2cccc(-c3nc4ccccc4o3)c2)cc(C)c1Cl (configuration not stated),46% (active)
19,Cc1cccc(NC(=O)C2CCN(S(=O)(=O)c3ccc(F)cc3)CC2)c1C,60% (inactive)
20,Fc1ccc(-n2ncc3c(NCCC4=CCCCC4)ncnc32)cc1,83% (inactive)
21,O=c1n(Cc2ccc(F)cc2)c2ccccc2c2nc(-c3ccccc3)nn12,86% (inactive)
22,COc1cc(NC(=O)CCn2cnc3ccccc3c2=O)cc(OC)c1,122% (inactive)
23,Cc1ccc(CSc2nc(N)cc(N)n2)cc1,114% (inactive)
24,CCOc1ccc(CNC(=O)CCCn2c(=O)c3cccn3c3cccnc32)cc1,120% (inactive)
25,CN(C)c1ccc(NC(=O)Cn2c(SCc3ccc(F)cc3)nc3ccncc32)cc1,72% (inactive)

row,Compound,survival
1,CCOc1ccc(/C=C/c2nc(C#N)c(NC3CCCCC3)o2)cc1,65% (inactive)
2,COc1ccc(S(=O)(=O)c2cnc3cc(OC)c(OC)cc3c2N2CCCC(C)C2)cc1 (configuration not stated),116% (inactive)
3,COC(=O)c1cc2oc3ccccc3c2n1Cc1ccc(Cl)cc1,76% (inactive)
4,CCc1ccccc1NC(=O)CSc1nnc(COc2ccccc2Cl)o1,66% (inactive)
5,Cc1ccc(Sc2c(C(=O)NCc3ccccc3C)[nH]c3ccccc23)cc1,77% (inactive)
6,Cc1ccc(-c2cc(C(=O)NCc3cnn(C)c3)c3cc(Br)ccc3n2)cc1,51% (inactive)
7,Cc1ccc2c(c1)C(c1ccc(F)cc1)N(C(=O)COc1ccc(Cl)cc1Cl)CC(=O)N2 (configuration not stated),45% (active)
8,Cc1c(NC(=O)c2cc3ccccc3o2)cccc1-c1nc2ccccc2o1,36% (active)
9,CCCCN(Cc1ccccc1)C(=O)c1oc(=O)c2ccccc2c1-c1ccc(C)cc1,8% (active)
10,O=c1[nH]c(Nc2nc3ccccc3o2)nc2ccccc12,95% (inactive)
11,Cc1cccc(N(CC(=O)NCCSc2ccc(Cl)cc2)S(=O)(=O)c2ccccc2)c1C,49% (inactive)
12,Cc1ccc2oc(-c3ccc(Cl)c(NC(=O)Cc4ccccc4)c3)nc2c1,95% (inactive)
13,Fc1ccccc1N1CCN(c2nnc(C(F)(F)F)c3nnn(Cc4ccccc4)c23)CC1,78% (inactive)
14,COc1cc(OC)c(NC(=O)CC(c2cccs2)N2Cc3ccccc3C2=O)cc1Cl (configuration not stated),92% (inactive)
15,O=C(Nc1ccccc1)N(Cc1ccc(F)cc1)c1ccccn1,56% (inactive)
16,O=C(Cn1c(=O)n(-c2ccccc2)c(=O)c2ccc(C(=O)NCc3ccc4c(c3)OCO4)cc21)Nc1ccc(Br)cc1F,117% (inactive)
17,CC1CCN(C(C(=O)O)c2ccccc2)CC1 (configuration not stated),98% (inactive)
18,CC(CCO)Nc1nc2c(c(=O)n(C)c(=O)n2C)n1Cc1ccc(Br)cc1 (configuration not stated),140% (inactive)
19,Cc1cccc(N(C)c2nc3ccccc3c3nnc(C)n23)c1,118% (inactive)
20,COc1cc2nc(NCCc3cccc(C)c3)n3nc(-c4ccccc4)nc3c2cc1OC,59% (inactive)
21,COC(=O)c1cc(-c2ccc(OC)c(OC)c2)nc2ccccc12,72% (inactive)
22,Cc1ccc2cccc(NC(=O)COc3ccccc3Cl)c2n1,179% (inactive)

# From PubChem BioAssay AID463173 (ICCB-Longwood Screening Facility, Harvard Medical School, 2010)
